Columns and labels:
[1] = target: T1, Serine/threonine-protein kinase Nek9 (Homo sapiens) (UniProt Q8TD19); details: at 1 µM;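 also: each value is a mean percent inhibition of NEK9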
T1 sequence (whole entry): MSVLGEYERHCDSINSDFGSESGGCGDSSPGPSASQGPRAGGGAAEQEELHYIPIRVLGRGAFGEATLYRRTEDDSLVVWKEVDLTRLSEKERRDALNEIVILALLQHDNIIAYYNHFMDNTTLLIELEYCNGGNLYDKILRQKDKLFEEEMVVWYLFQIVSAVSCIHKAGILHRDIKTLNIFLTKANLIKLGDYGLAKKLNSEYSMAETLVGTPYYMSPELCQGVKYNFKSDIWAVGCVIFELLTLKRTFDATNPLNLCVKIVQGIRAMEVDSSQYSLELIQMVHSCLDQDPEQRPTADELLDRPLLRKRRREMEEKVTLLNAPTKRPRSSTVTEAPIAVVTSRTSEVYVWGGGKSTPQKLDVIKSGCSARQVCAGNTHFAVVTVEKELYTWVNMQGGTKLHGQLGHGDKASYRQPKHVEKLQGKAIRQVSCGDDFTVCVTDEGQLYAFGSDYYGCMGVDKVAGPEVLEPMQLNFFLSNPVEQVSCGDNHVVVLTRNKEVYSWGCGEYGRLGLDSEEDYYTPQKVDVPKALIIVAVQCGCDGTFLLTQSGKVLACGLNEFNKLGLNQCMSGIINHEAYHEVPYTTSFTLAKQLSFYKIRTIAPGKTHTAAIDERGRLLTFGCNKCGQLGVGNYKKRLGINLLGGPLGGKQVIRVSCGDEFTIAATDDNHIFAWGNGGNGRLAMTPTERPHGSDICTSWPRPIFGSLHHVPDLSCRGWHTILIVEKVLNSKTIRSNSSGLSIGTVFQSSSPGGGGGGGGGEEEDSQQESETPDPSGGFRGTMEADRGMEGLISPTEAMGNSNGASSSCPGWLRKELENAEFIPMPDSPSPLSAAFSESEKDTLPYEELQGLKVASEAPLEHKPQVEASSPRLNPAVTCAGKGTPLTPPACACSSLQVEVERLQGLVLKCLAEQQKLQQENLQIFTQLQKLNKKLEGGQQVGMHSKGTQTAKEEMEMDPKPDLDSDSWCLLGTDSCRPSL

[2] = target: Serine/threonine-protein kinase PLK1 (Homo sapiens) (UniProt P53350); details: at 0.1 µM
[3] = target: Serine/threonine-protein kinase PLK1 (Homo sapiens) (UniProt P53350); details: at 1 µM
[4] = target: T2, Dual specificity protein kinase TTK (Homo sapiens) (UniProt P33981); details: at 0.1 µM
T2 sequence (whole entry): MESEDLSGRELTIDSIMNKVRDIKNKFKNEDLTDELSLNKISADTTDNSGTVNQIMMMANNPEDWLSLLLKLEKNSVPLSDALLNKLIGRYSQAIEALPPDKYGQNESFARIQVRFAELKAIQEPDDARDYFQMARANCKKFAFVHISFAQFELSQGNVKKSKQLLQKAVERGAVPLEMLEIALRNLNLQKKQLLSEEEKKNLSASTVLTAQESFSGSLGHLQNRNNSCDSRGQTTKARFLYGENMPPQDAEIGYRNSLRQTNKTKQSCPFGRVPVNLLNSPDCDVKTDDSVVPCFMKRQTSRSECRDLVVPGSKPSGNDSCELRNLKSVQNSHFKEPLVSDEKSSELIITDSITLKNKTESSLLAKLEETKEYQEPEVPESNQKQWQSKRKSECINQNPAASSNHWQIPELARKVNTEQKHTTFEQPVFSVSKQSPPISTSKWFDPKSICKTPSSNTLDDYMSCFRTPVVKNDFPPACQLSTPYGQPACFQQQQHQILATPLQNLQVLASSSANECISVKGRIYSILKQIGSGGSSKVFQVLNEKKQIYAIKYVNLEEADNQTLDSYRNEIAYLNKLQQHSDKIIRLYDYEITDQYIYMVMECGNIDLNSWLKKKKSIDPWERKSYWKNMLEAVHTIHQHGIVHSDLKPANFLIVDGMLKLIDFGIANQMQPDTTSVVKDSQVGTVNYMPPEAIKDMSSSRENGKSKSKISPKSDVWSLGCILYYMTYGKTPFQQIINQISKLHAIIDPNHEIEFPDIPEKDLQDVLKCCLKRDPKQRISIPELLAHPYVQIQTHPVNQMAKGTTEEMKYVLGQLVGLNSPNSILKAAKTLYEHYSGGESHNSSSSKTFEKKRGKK

[5] = system: T3, Receptor-type tyrosine-protein kinase FLT3 (Homo sapiens), P36888 [D835Y]; details: at 1 µM
T3 sequence (whole entry): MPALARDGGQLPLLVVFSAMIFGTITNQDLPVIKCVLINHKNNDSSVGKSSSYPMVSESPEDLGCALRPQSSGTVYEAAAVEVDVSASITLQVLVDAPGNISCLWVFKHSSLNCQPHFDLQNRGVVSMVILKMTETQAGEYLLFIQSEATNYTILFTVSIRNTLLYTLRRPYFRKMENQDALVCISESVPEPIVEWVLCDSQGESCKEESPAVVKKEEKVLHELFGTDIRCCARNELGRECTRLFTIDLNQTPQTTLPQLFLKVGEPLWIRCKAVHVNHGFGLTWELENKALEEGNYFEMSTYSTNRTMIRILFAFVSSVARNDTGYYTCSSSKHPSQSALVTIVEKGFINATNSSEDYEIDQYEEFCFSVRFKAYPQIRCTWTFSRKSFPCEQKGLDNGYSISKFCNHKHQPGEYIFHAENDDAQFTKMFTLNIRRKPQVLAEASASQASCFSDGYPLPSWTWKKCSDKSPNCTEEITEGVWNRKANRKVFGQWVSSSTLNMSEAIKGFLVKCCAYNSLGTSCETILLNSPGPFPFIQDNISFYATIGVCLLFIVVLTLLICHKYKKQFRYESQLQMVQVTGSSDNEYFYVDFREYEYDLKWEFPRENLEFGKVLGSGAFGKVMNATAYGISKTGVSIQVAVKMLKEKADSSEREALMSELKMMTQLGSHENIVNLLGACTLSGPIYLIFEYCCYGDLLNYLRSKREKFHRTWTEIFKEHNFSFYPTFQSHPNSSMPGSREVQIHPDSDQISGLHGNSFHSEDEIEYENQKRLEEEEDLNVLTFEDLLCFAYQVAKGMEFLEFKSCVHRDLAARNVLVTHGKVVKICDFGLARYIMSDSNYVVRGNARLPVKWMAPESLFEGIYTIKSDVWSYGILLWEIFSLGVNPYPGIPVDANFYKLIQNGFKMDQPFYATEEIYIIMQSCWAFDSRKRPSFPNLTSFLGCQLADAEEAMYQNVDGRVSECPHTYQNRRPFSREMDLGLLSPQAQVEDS

[6] = target: Vascular endothelial growth factor receptor 3 (Homo sapiens) (UniProt P35916); details: at 0.1 µM
[7] = target: Vascular endothelial growth factor receptor 3 (Homo sapiens) (UniProt P35916); details: at 1 µM
[8] = target: Macrophage colony-stimulating factor 1 receptor (Homo sapiens) (UniProt P07333); details: at 0.1 µM
[9] = target: Macrophage colony-stimulating factor 1 receptor (Homo sapiens) (UniProt P07333); details: at 1 µM
[10] = target: Tyrosine-protein kinase Fyn (Homo sapiens) (UniProt P06241); details: at 0.1 µM
Tyrosine-protein kinase Fyn (Homo sapiens), sequence (P06241 2-537 limits assumed): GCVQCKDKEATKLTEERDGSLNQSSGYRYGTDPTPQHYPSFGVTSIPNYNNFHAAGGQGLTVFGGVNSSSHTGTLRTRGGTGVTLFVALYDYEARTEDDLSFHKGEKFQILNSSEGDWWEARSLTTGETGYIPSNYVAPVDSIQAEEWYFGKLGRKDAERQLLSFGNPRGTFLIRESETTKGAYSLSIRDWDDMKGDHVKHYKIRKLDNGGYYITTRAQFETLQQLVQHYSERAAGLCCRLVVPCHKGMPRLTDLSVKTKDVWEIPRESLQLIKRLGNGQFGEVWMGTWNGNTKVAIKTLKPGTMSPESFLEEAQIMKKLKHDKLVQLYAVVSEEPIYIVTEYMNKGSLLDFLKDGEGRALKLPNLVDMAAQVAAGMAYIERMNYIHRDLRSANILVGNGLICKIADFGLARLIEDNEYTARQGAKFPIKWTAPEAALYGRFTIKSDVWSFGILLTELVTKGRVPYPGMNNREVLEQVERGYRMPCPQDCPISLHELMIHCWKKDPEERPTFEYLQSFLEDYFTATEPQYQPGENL

Macrophage colony-stimulating factor 1 receptor (Homo sapiens), sequence (P07333 whole entry): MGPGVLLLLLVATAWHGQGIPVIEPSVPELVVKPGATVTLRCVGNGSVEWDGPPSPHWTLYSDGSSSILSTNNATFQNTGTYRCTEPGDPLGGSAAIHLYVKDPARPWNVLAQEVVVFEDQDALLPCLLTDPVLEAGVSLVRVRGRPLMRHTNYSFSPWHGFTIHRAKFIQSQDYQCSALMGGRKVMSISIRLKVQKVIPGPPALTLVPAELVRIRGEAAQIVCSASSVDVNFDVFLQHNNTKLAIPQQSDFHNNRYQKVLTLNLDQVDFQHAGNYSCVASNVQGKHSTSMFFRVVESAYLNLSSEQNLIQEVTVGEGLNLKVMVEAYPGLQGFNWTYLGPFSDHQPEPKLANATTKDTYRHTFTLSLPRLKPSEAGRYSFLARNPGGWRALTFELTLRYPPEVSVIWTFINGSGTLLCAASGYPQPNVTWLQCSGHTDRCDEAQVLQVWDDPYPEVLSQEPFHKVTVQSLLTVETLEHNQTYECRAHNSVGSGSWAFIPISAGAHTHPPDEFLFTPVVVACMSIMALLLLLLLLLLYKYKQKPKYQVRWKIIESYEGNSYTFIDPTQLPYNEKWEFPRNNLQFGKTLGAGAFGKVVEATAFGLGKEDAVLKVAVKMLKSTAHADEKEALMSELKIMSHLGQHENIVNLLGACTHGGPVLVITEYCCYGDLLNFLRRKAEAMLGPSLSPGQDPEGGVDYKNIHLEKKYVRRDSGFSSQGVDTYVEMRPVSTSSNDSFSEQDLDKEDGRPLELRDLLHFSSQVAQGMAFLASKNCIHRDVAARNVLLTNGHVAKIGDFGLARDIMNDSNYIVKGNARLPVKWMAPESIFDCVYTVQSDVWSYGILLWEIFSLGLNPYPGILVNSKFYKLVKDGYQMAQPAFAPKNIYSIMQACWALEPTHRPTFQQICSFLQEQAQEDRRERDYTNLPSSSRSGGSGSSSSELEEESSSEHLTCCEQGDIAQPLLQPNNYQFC
Serine/threonine-protein kinase PLK1 (Homo sapiens), sequence (P53350 whole entry): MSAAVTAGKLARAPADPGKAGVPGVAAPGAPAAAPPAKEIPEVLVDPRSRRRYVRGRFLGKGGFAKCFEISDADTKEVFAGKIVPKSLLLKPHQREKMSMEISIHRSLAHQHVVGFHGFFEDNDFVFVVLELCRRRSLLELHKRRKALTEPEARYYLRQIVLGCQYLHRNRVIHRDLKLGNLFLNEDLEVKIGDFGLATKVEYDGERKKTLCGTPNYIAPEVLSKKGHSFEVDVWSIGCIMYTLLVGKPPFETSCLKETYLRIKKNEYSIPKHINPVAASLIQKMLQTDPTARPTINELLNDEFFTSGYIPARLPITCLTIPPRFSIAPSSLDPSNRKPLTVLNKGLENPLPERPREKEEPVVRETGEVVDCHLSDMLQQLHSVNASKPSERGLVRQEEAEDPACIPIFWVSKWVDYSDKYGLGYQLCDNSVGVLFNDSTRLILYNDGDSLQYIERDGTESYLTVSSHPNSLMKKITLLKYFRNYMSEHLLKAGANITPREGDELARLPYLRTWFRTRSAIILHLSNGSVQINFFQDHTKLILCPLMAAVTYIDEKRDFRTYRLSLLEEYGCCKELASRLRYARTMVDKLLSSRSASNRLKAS
Vascular endothelial growth factor receptor 3 (Homo sapiens), sequence (P35916 whole entry): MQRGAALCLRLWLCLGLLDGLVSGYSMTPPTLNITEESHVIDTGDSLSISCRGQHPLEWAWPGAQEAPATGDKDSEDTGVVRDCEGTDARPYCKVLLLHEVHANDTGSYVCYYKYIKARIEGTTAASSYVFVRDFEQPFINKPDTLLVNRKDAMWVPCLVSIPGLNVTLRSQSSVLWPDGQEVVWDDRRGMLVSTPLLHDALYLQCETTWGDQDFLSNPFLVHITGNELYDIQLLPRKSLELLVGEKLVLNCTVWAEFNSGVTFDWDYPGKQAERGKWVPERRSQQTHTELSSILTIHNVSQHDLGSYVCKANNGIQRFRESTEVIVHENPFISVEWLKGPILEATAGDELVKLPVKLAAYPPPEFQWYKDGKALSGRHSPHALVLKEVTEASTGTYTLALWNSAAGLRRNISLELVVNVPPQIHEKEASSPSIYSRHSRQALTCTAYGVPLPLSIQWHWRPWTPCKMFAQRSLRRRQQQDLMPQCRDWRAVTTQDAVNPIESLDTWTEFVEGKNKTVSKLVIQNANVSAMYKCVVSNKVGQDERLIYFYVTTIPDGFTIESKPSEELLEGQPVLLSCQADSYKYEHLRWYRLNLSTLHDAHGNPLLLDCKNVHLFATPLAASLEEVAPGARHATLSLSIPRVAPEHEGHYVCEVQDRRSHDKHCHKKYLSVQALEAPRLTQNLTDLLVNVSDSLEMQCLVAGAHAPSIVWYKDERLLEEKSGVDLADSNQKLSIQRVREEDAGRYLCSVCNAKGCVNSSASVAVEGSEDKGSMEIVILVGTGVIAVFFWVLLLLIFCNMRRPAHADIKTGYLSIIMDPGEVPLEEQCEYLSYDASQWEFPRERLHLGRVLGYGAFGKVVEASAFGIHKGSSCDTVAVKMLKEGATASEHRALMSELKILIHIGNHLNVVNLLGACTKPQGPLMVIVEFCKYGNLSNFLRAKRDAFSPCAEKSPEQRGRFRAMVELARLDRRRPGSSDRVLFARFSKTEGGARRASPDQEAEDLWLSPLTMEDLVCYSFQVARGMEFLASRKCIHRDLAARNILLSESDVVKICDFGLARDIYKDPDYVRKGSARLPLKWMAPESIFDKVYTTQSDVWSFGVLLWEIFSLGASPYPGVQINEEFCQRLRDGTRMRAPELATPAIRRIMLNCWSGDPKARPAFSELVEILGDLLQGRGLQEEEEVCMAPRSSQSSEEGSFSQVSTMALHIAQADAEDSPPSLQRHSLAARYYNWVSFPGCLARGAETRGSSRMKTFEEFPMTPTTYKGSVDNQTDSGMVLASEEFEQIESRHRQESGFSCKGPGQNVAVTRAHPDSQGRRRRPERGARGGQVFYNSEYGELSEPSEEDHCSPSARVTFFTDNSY

CC(C)COC(=O)c1ccc2c(c1)/C(=C/Nc1ccc(S(N)(=O)=O)cc1)C(=O)N2
inhibition [1]: 0.18% | inhibition [2]: 1.14% | inhibition [3]: 2.98% | inhibition [4]: 53.6% | inhibition [5]: 86.5% | inhibition [6]: 30.1% | inhibition [7]: 80.6% | inhibition [8]: 7.27% | inhibition [9]: 45.8% | inhibition [10]: 22.6%

Source: ChEMBL document CHEMBL1961873, “Compounds: GSK PKIS; Assays: Nanosyn kinase panel” (2012)
